Data as given in ChEMBL document CHEMBL3988442, “University of Dundee, Small-Polar-MMV Screening Library” (2021).
About 13,000 (27%) of roughly 48,000 compounds showed an effect of 50% or more. Some of the results follow.

The molecules below were run on Wolbachia pipientis (assay: Anti-Wolbachia Cell-Based Screen). Conditions: 5 µM.
Type: functional
Design: scale not given: in the data most compounds retested in dose-response had high values

SMILES | Percent Effect [%]
COC(=O)[C@@H]1Cc2ncn(C(C)C)c2CN1S(=O)(=O)Cc1ccccc1 | 1.678
COc1ccc(C(O)CNc2c(C#N)c(=O)n(C)c(=O)n2C)cc1 (configuration not stated) | -9.845
Cc1nc(N(C)C)nc(N2CCC3(CC2)CNC(=O)O3)c1C | 97.26
CC(=O)c1cc(CN2C[C@@H](CN3CCCC3)[C@@H](CO)C2)n(C)c1 | 0.4917
CCCc1nnc(NC(C)c2ccc3c(c2)OCCO3)o1 (configuration not stated) | 16.29
Cn1ccnc1CN1CCC(CCC(=O)Nc2ccccc2Cl)CC1 | 11.71
CCOc1ccccc1CN(CC)Cc1ccc(S(=O)(=O)NC)cc1 | 14.99
CCN(C)C[C@@H]1CN(C(=O)c2cc(-c3ccc(F)cc3)n[nH]2)C[C@@H]1CO | 95.72
Cc1cnn(CC2CCCCN2C(=O)c2ccc(CN(C)C)cc2)c1 (configuration not stated) | 17.54
Cc1ccc(N2CCCN(C(=O)c3cc(CC(C)C)n[nH]3)CC2)nn1 | 3.453
CCN1CCN(c2ncc(-c3cc(C)no3)c(-c3ccoc3C)n2)CC1 | -0.7712
COCCCN1CC2(CCCN(c3ncc4nc[nH]c4n3)C2)CCC1=O (configuration not stated) | -4.995
CC(C)(C)C(Cn1ccnc1)NC(=O)NCc1ccco1 (configuration not stated) | 10.62
O=C(Nc1ccc(-c2ccn[nH]2)cc1)C1CCCN(Cc2ccoc2)C1 (configuration not stated) | 1.932
O=C(c1cncc2ccccc12)N1CCC[C@@H]1CO | 106.1
Cc1nccn1C1CCCN(C(=O)c2cccc3c2OCO3)C1 (configuration not stated) | 116.3
CCN(CC1CCCO1)C(=O)Nc1cc(OC)c(OC)cc1C (configuration not stated) | 1.885
CCc1nsc(N2CCN(C(=O)c3ccnc(N(C)C)c3)CC2)n1 | -3.339
CCN(CC1CCOC1)C(=O)NCc1ccc(-n2cncn2)nc1 (configuration not stated) | 19.04
CCn1cncc1C1CC(=O)Nc2c1c(C)nn2C (configuration not stated) | -2.495
COc1ccc(OCC(=O)NS(=O)(=O)c2cc(C)ccc2C)cc1 | 6.123
NS(=O)(=O)NCc1cc(-c2ccco2)n(CC(F)(F)F)n1 | 112.6
O=C(NCc1cccnc1N1CCCCC1)c1ccc2cc[nH]c2c1 | 88.22
Cc1cc(N2CCOC(C(F)(F)F)C2)nc(-c2ccccc2)n1 (configuration not stated) | 4.501
OCCOc1ccc(NCc2cc(F)cc3cccnc23)cn1 | -4.55
CCn1nc(C)cc1C(=O)N1C[C@@H]2C[C@@H](c3noc(C)n3)O[C@@H]2C1 | 118.5

SMILES | Percent Effect [%]
Cc1ncsc1CN1C[C@H]2CC[C@@H]1CN(Cc1ccccc1)C2 | 1.915
COc1c(CNCc2ccc(N3CCOCC3)nc2)c(C)nn1C | -5.256
CC(C(N)=O)N(C)CCCc1cc(-c2ccccc2)no1 (configuration not stated) | -1.184
COCC(=O)N1Cc2nc3c(C)c(-c4cccs4)nn3c(O)c2C1 | 99.09
O=C(O)C(F)(F)F.c1cnc(N2CCO[C@H]3CN(CC4CCOC4)C[C@H]32)cn1 (some centres not stated) | 122.8
CC1CN(C(=O)CN(Cc2ccccc2)C2CC2)CCO1 (configuration not stated) | 126.4
Cn1cccc1CN1CCC2(CC1)CN(c1ccccc1)C(=O)CO2.O=C(O)C(F)(F)F | 80.65
O=C(NCCc1nncn1C1CC1)C1SCCc2ccccc21 (configuration not stated) | -2.915
Cc1ccc(C)c(Oc2ccc(CNC(=O)C3CCS(=O)(=O)C3)cn2)c1 (configuration not stated) | -2.907
CN(Cc1ccco1)Cc1ccccc1CNC(=O)c1ccncc1 | 21.51
CN(CCCc1nccn1C)c1nccc(-c2cc(C(=O)O)ccn2)n1 | 93.19
CCn1nc(C)c2nc(C(C)C)nc(NCCCO)c21 | 5.791
O=C(NCC(F)(F)F)C(c1cccnc1)N1CCCC1 (configuration not stated) | -5.02
COCC(C)N(C)C(=O)CCc1c(C)nc2c(C#N)cnn2c1C (configuration not stated) | -1.234
CS(=O)(=O)NCc1noc2c1CN(C(=O)c1ccsc1)CC2 | 8.076
O=C(C1SCCc2sccc21)N1CCN(CCO)CC1 (configuration not stated) | 1.361
COCC(=O)N1CCn2c(Cn3cncn3)cnc2C1C (configuration not stated) | 79.44
O=C1CN(C(=O)c2ccc(F)cc2)CC(O)CN1Cc1cccs1 (configuration not stated) | 106.9
NC1CCCCN(Cc2cc(C3CCCCC3)no2)C1 (configuration not stated) | 4.436
O=C(O)Cc1cnc(-c2c(Cl)cccc2Cl)s1 | 122.5
O=C(Cc1ccc2c(c1)CCO2)N1CCCC1Cn1cccn1 (configuration not stated) | 102
Fc1cnc(N2CC[C@@H]3OC(COCc4cccnc4)CC[C@@H]32)nc1.O=C(O)C(F)(F)F.O=C(O)C(F)(F)F (some centres not stated) | -10.65
O=C(c1ccccn1)N1CCN(C(c2ccccc2)C(F)(F)F)CC1 (configuration not stated) | 20.54
N#Cc1cnc(NCc2cccc(C(=O)N3CCCC3)c2)c(Cl)c1 | -5.94
Cc1noc(C)c1S(=O)(=O)N1CCC(Oc2cccnn2)CC1 | -5.902
CCOCc1ncn2c1CN(S(=O)(=O)c1cccs1)CCC2 | -7.324

SMILES | Percent Effect [%]
Cc1[nH]ccc1C(=O)N[C@H]1CN(CCO)C[C@@H]1C1CC1 | -10.03
COc1ccc(OC)c(CNC(=O)N2CCC(n3cncn3)CC2)c1 | 67.1
O=C(Cn1ccnc1)N1C[C@@H]2CC[C@H](Oc3ccccc3Cl)[C@@H]2C1 | -8.109
CC1CCCN(C(=O)c2cccc(CS(C)(=O)=O)c2)C1 (configuration not stated) | -2.941
O=c1n(CC2COCCO2)nc(CC2CCNCC2)n1-c1ccccc1 (configuration not stated) | 28.69
Cn1cc(C[C@H]2[C@@H](O)CCN2C(=O)C2CCC2)cn1 | -13.15
CCN(CC)c1nc(C)cc(C(=O)Nc2cccc(C(N)=O)c2)n1 | 132.2
O=C1CCCN1Cc1noc(-c2ccc(Cl)cc2)n1 | 123.5
Cc1nnc(CN2CCN(C)C3(CCNC(=O)CC3)C2)s1 (configuration not stated) | -6.186
CCN(C(=O)c1cccc2c1OCO2)c1ccc(Br)cn1 | -0.9868
O=C(Cc1ccncc1)N1C[C@@H]2CC[C@H](C1)N(Cc1ccccc1)C2=O | 6.116
O=c1oc(-c2ccc(F)cc2)nn1CCc1ccccn1 | -9.185
COCCN1C[C@@H]2CN(c3ncccn3)C[C@@H]2C1=O | 3.665
CN(C)S(=O)(=O)c1ccc(CN2CCC(C(N)=O)CC2)o1 | -3.214
Cc1nc2c(c(=O)n1C)CCN(C(=O)CCc1ccccn1)CC2 | -4.884
CCN(C)CC(=O)N1CCN(Cc2ccccc2)[C@@H]2CS(=O)(=O)C[C@@H]21 | -19.14
COc1cccc(CN2CCCCCC2c2cccs2)c1O (configuration not stated) | -12.69
CCC1c2ccsc2CCN1C(=O)NCCNc1ncccn1 (configuration not stated) | 9.072
c1ccc2sc(CN3CCOC(Cn4cncn4)C3)nc2c1 (configuration not stated) | -2.125
COc1ccc(C2CC(=O)NCc3nc(N(C)C)sc32)c(O)c1 (configuration not stated) | -25.68
CC1(C)Cc2c(cnn2-c2ccccc2)C(NC2CCSCC2)C1 (configuration not stated) | 2.86
Cc1ccc(C(=O)NS(C)(=O)=O)cc1I | -7.571
CCOCC(=O)NCC1(NC(C)c2ccccc2)CCOCC1 (configuration not stated) | -5.882
CC(=O)N1CCCC(C(=O)N2CCN(c3cnn(C)c(=O)c3)CC2)C1 (configuration not stated) | -1.408
CCc1n[nH]c(C2CN(C(=O)Cc3ccc(C)nc3)CCO2)n1 (configuration not stated) | 17.82
COc1ccccc1C(NC(=O)NC1CC1)c1noc(C)n1 (configuration not stated) | -18.96

SMILES | Percent Effect [%]
CN(CC1CCCCO1)c1nc2c(cc1C(N)=O)CCC2 (configuration not stated) | -5.698
Cc1n[nH]c(C)c1CCc1nc(C2CC2)n[nH]1 | -13.82
Cc1c(CS(C)(=O)=O)cccc1NC(=O)CC1CCCC1 | -14.57
Cl.Cl.O=C(NCc1cncc2c1CCN(C1CCOC1)C2)c1ccco1 (configuration not stated) | 112.9
CCC(C)(C)NC(=O)Cn1nc(C)nc1-c1cccc(C)c1 | -9.782
CC(C)n1cnnc1CN(C)C1CCCNC1 (configuration not stated) | -12.15
CN(C)C(=O)CS(=O)(=O)Cc1cc(Cl)c2c(c1)OCO2 | 2.003
CS(=O)(=O)N1CCN(C(=O)Cn2ccc3c(Cl)cccc32)CC1 | 10.52
COc1ccccc1CN(C)c1nccc(-c2cn(C)nc2C)n1 | -7.113
Cn1ccc(CNC(=O)N2CCCC3(C2)OCCO3)c1 | -4.368
COCc1ncn(Cc2nc(-c3ccc(OC)c(OC)c3)oc2C)n1 | 7.274
COc1ccc(NC(=O)c2ccco2)c(N2CCN(C(C)=O)CC2)n1 | -1.999
CSc1nc2ncc3c(=O)n(C)ccc3n2n1 | 108.2
CCc1nnc2n1CCN(C(=O)c1cnc3ccccc3n1)C2 | -19.02
CN(C)Cc1cc(C2CCCCN2S(=O)(=O)Cc2ccccc2)nn1C.Cl (configuration not stated) | 133.2
Cc1ccc(CN(C)Cc2nc3ccc(F)cc3[nH]2)cn1 | 92.16
COc1ccc(-c2nccn2C[C@@H]2CCCN3CCCC[C@H]23)cc1 | -24.08
Cc1nnc2n1CC(CNc1cnc3ccccc3n1)CC2 (configuration not stated) | 0.6716
CCS(=O)(=O)N1CC[C@H]2[C@H]1CC(=O)N2Cc1csc(C)n1 | 96.63
NC(=O)C1(CNCc2csc(-c3cccs3)n2)CCOCC1 | -0.8866
O=C1NC2(CCc3ccccc31)CCN(C(=O)c1ccncc1)C2 (configuration not stated) | 94.99
Cc1cnn(CCNCc2ccccc2OCc2cccnc2)c1 | -3.699
CC(C)C(NC(=O)NCCNc1cnccn1)c1cccs1 (configuration not stated) | 101.3
O=C(O)c1cccnc1CN1CCOc2ccccc2C1 | -4.779
